Data: PubChem BioAssay AID1159580 (chemical genetic matrix, 2015)
Where “and” joins values, the source holds several entries; their conditions need not be identical. Equal entries are not always repeated. In all, about 5,500 compounds went through this assay and about 2,000 (36%) were called active. Roughly 18% stayed inconclusive and do not appear here. No stated cut-off is given here; in the data, active means normalized growth mostly below about 0.91 (no sharp cut-off); inconclusive means no clear call, values can overlap the other calls; inactive means mostly above about 0.92. Some of the results follow.

Test: chemical genetic growth profiling, strain panel (AID 1159580);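 further: tested at 20 µM; growth read once vehicle control cultures reached saturation at 30 °C; 1 = growth at the plate median or of vehicle wells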
Conditions: S. cerevisiae deletion strains, growth OD

Measured: normalized growth

C[N+]1(C)CCCC(OC(=O)C(O)(c2ccccc2)c2ccccc2)C1 (configuration not stated)
inactive: locus YBR021W, strain FUR4, stronger effect = lower value 1.01 | locus YBR229C, strain ROT2, stronger effect = lower value 1.01 | locus YCL029C, strain bik1, stronger effect = lower value 0.988 | locus YDL035C, strain GPR1, stronger effect = lower value 1.02 | locus YDL074C, strain BRE1, stronger effect = lower value 1.01 | locus YDL101C, strain DUN1, stronger effect = lower value 0.999 | locus YDL185W, strain tfp1, stronger effect = lower value 0.961 | locus YDL192W, strain arf1, stronger effect = lower value 0.983 | locus YDR101C, strain arx1, stronger effect = lower value 1 | locus YDR150W, strain NUM1, stronger effect = lower value 1 | locus YDR162C, strain NBP2, stronger effect = lower value 1.01 | locus YDR318W, strain mcm21, stronger effect = lower value 0.976 | locus YDR388W, stronger effect = lower value 0.997 | locus YDR502C, strain sam2, stronger effect = lower value 0.989 | locus YEL061C, strain CIN8, stronger effect = lower value 0.999 | locus YER110C, stronger effect = lower value 0.968 | locus YER155C, strain BEM2, stronger effect = lower value 1 | locus YER167W, strain BCK2, stronger effect = lower value 0.995 | locus YGL078C, strain dbp3, stronger effect = lower value 0.976 | locus YGL086W, strain mad1, stronger effect = lower value 1.02 | locus YGL248W, strain PDE1, stronger effect = lower value 1 | locus YGR078C, strain PAC10, stronger effect = lower value 1 | locus YGR135W, strain pre9, stronger effect = lower value 0.937 | locus YGR252W, strain gcn5, stronger effect = lower value 0.936 | locus YHR030C, strain SLT2, stronger effect = lower value 1 and 1.03 | locus YHR079C, strain IRE1 (second series), stronger effect = lower value 0.982 | locus YHR079C, strain IRE1, stronger effect = lower value 1.02 | locus YHR094C, strain hxt1, stronger effect = lower value 0.996 | locus YHR129C, strain ARP1, stronger effect = lower value 1 | locus YHR200W, strain rpn10, stronger effect = lower value 0.975 | locus YIL066C, strain RNR3, stronger effect = lower value 1.01 | locus YIL073C, strain SPO22, stronger effect = lower value 0.937 | locus YIL125W, strain kgd1, stronger effect = lower value 0.997 | locus YIR030C, strain dcg1, stronger effect = lower value 0.978 | locus YJL095W, strain BCK1, stronger effect = lower value 0.969 and 1.02 | locus YJL134W, strain LCB3, stronger effect = lower value 1 | locus YJL168C, strain set2, stronger effect = lower value 0.998 | locus YJL187C, strain SWE1 (second series), stronger effect = lower value 1.01 | locus YJR043C, strain POL32, stronger effect = lower value 1.03 | locus YJR066W, strain TOR1, stronger effect = lower value 0.986 | locus YKL009W, strain mrt4, stronger effect = lower value 1 | locus YKL068W, stronger effect = lower value 0.991 | locus YKL085W, strain MDH1 (second series), stronger effect = lower value 0.97 | locus YKL085W, strain MDH1, stronger effect = lower value 0.97 | locus YKR001C, strain vps1, stronger effect = lower value 0.99 | locus YLR039C, strain RIC1, stronger effect = lower value 0.94 | locus YLR058C, strain SHM2, stronger effect = lower value 0.998 | locus YLR102C, strain apc9, stronger effect = lower value 0.982 | locus YLR113W, strain HOG1, stronger effect = lower value 1.02 | locus YLR262C, strain YPT6, stronger effect = lower value 0.979 | locus YLR268W, strain sec22, stronger effect = lower value 0.996 | locus YLR330W, strain CHS5, stronger effect = lower value 0.994 | locus YLR342W, strain FKS1 (second series), stronger effect = lower value 1.01 | locus YLR371W, strain rom2, stronger effect = lower value 0.985 | locus YLR418C, strain cdc73, stronger effect = lower value 0.969 | locus YML016C, strain PPZ1, stronger effect = lower value 1 | locus YML032C, strain rad52, stronger effect = lower value 0.996 | locus YML124C, strain tub3, stronger effect = lower value 0.991 | locus YMR078C, strain ctf18, stronger effect = lower value 0.97 | locus YMR223W, strain ubp8, stronger effect = lower value 0.951 | locus YMR307W, strain GAS1, stronger effect = lower value 1.03 | locus YNL067W, strain RPL9B, stronger effect = lower value 0.997 | locus YNL153C, strain GIM3, stronger effect = lower value 1 | locus YNL183C, strain NPR1, stronger effect = lower value 0.983 | locus YNL233W, strain BNI4, stronger effect = lower value 0.997 | locus YNL250W, strain rad50, stronger effect = lower value 0.962 | locus YNL271C, strain bni1, stronger effect = lower value 0.981 | locus YNL298W, strain CLA4, stronger effect = lower value 0.968 | locus YNL307C, strain MCK1, stronger effect = lower value 0.981 | locus YNL322C, strain KRE1, stronger effect = lower value 0.99 | locus YNR052C, strain pop2, stronger effect = lower value 0.975 | locus YOL006C, strain TOP1, stronger effect = lower value 0.969 | locus YOL012C, strain htz1 0.94 | locus YOL147C, strain pex11, stronger effect = lower value 0.993 | locus YOR061W, strain CKA2, stronger effect = lower value 0.999 | locus YOR069W, strain VPS5, stronger effect = lower value 1 | locus YOR136W, strain idh2, stronger effect = lower value 0.996 | locus YOR144C, strain elg1, stronger effect = lower value 0.993 | locus YOR184W, strain ser1, stronger effect = lower value 0.981 | locus YOR231W, strain MKK1, stronger effect = lower value 1.02 | locus YOR316C, strain cot1, stronger effect = lower value 0.983 | locus YPL256C, strain CLN2, stronger effect = lower value 1.03 | locus YPR119W, strain clb2, stronger effect = lower value 0.979 | locus YPR141C, strain kar3, stronger effect = lower value 0.983 | locus YPR163C, strain tif3, stronger effect = lower value 0.984 | locus YPR167C, strain met16, stronger effect = lower value 0.987 | strain wtn01, stronger effect = lower value 0.975
